The values that follow come from PubChem BioAssay (NCATS).

The list shows a part of the results. A call without a number means that no potency is given here. Results filed as inconclusive are left out. Active and inactive are the calls of the source. The call rests on the fitted dose curve; in most records, active means well fitted inhibition curve with a large enough effect; inconclusive means small, poorly fitted or top-dose-only effect; inactive means no such curve, though single readings can be large or run the other way.
Potency means the concentration at half of the fitted maximal effect.

Sequence of RecQ-like DNA helicase BLM (Homo sapiens) (P54132 whole entry, looked up): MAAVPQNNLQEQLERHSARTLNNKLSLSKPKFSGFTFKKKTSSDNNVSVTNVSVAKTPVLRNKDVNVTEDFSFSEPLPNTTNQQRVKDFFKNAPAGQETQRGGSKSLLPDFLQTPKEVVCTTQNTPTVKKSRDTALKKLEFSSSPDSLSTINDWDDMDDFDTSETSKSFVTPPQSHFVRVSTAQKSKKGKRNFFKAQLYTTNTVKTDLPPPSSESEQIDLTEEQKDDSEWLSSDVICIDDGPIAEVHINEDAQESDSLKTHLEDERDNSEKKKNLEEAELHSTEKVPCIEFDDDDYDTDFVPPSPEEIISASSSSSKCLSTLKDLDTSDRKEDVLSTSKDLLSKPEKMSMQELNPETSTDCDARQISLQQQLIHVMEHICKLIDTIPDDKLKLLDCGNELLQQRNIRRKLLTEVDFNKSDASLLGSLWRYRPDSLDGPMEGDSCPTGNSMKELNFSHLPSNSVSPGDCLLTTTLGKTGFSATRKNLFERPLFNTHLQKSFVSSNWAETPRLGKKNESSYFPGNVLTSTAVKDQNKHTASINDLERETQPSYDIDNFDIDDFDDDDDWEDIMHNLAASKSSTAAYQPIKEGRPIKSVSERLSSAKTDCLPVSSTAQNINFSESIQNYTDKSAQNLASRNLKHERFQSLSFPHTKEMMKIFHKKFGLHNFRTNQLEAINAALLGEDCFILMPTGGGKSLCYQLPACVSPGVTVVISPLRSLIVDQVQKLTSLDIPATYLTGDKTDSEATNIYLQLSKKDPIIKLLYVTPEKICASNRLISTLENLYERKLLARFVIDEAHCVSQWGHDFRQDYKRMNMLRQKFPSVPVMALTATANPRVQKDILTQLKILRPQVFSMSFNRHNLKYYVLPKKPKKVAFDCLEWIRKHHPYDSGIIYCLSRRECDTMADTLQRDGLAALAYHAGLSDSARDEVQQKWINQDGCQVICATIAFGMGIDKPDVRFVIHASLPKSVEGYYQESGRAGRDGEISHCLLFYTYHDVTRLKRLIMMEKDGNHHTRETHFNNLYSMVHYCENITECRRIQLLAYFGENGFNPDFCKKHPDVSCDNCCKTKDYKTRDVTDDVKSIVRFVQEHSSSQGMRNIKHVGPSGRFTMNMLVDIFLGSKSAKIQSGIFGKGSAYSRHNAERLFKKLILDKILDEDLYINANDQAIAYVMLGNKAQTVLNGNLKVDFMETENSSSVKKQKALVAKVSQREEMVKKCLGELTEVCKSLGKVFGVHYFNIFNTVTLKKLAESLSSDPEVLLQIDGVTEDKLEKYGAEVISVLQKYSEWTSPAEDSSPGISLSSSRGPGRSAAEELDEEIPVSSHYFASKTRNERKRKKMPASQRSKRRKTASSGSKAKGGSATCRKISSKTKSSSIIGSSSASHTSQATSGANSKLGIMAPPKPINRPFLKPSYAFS

The assay concerns the target RecQ-like DNA helicase BLM (Homo sapiens) (UniProt P54132). The assay can be described thus: qHTS for Inhibitors of WRN Helicase: BLM Helicase Counterscreen for WRN Inhibitors (AID 720503). Further: nearly all actives have a fitted effect of over 60% in size. The following applies: Recombinant BLM helicase DNA unwinding, red fluorescence; series mostly up to 57.1 µM. Put shortly: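 BLM (1 nM) was preincubated with compounds for 15 min at room temperature in Tris-HCl pH 8.0, 50 mM NaCl, 2 mM MgCl2 buffer. Unwinding started with 100 nM DNA and 2 mM ATP (final); red fluorescence was read twice, 15 min apart.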
Background: qHTS replaces the single test concentration by a dilution series.
Take `O=C(Nc1ccccc1)c1nnsc1S(=O)(=O)c1ccc(Cl)cc1`: the Potency result was “inactive”.
The entry for `O=c1[nH]c2ccccc2n2c(-c3ccccc3)nnc12` is “inactive”; for `COc1ccc(Cl)cc1-c1cc(C(=O)Nc2cc(OC)c(OC)c(OC)c2)[nH]n1` it is 27.1 µM (active).
The figure for `CCOc1ccccc1C(=O)NCc1ccco1` is 19.2 µM (active).
